An excerpt weighted towards active compounds, which were near 18% of everything screened.
PLK1 PBD block – blocks phosphopeptide binding to human PLK1 polo-box domain | P53350 | Plk1 PBD binding of FITC phosphopeptide, fluorescence polarization | Potency, µM, for the others: max response, negative = inhibition, actives largely listed as inhibitors | actives 2.8% (n = 360,000) | AID 720504; further: series mostly up to about 57 µM; nearly all actives have a fitted effect of over 65% in size
TDP1 cell CPT – growth inhibition of DT40 Tdp1-/-;hTDP1 cells with camptothecin (screen for TDP1 inhibitors) | Potency, µM (doses to about 46.2 µM), inactives show at the top dose activity change, negative = growth inhibition, actives largely listed as inhibitors | actives 12% (n = 420,000) | chicken DT40 Tdp1-/-;hTDP1 cells + 20 nM CPT, ATP luminescence, 48 h; further: nearly all actives have a fitted effect of over 55% in size
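Chicken DT40 Tdp1-/- cells stably complemented with human TDP1 were seeded at 400 cells/well in medium containing 20 nM camptothecin, exposed to pin-transferred compounds, and grown at 37 °C for at least 48 hr. Viability was read as ATP luminescence.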
TDP1 block – blocks human tyrosyl-DNA phosphodiesterase 1; recombinant TDP1, AlphaScreen DNA substrate cleavage; Potency, µM (doses to about 130 µM), without a hit: at the top dose activity change, negative = inhibition, usual class: inhibitors; actives 0.28% (n = 350,000); further: nearly all actives have a fitted effect of over 40% in size
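Compounds were preincubated with Tdp1 (1 nM final) for 15 min at room temperature before substrate (15 nM final) started a 5 min reaction; beads (10 ug/ml final) were then added for 10 min before AlphaScreen detection.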
VDR inh – blocks the human vitamin D receptor | actives 0.93% (n = 400,000) | Potency, µM, for inactives: max response, negative = inhibition, hits mostly inhibitors | AID 504847 | VDR-SRC2-3 peptide fluorescence polarization, 2 h
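Reagent solutions, kept cold and dark, are dispensed first; compounds are then pinned in at 23 nl, plates briefly spun, and incubated 2 h at ambient temperature. Inhibition of VDR–SRC2-3 peptide binding is read by fluorescence polarization.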
KAT2A inh – GCN5L2 (KAT2A) acetyltransferase inhibition | Q92830 | GCN5L2 HAT assay, ThioGlo1 CoA-SH fluorescence | Potency, µM (series often up to 58.9 µM), for inactives: top-dose activity change, negative = inhibition, usual class: inhibitors | actives 0.21% (n = 390,000)
Target sequence (Q92830 whole entry, looked up): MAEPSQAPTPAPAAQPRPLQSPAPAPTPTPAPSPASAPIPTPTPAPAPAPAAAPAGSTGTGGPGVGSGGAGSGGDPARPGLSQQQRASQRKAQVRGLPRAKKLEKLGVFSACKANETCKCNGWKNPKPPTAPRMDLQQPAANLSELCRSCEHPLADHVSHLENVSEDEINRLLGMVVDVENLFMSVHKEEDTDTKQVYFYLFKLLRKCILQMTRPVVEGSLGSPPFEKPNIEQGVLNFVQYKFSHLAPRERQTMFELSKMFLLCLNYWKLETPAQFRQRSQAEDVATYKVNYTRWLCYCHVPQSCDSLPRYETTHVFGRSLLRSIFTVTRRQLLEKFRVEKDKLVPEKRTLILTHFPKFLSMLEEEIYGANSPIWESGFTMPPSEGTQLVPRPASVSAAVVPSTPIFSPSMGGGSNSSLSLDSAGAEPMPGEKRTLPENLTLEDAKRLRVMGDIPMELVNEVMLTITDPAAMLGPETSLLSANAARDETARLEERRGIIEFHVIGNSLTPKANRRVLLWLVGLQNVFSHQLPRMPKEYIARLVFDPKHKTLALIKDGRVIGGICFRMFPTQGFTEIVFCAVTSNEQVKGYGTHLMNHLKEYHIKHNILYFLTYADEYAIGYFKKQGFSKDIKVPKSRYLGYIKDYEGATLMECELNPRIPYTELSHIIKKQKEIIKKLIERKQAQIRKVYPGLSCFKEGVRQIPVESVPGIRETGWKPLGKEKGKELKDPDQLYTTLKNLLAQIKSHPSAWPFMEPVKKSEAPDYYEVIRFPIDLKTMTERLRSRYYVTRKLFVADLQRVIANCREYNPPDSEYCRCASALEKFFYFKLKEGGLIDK
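Fluorescence readout, Ex340nm/Em540nm: ThioGlo1 (50uM final) reacts with free CoA thiol released as 20nM GCN5L2 acetylates H3(1-25) peptide (75uM) using acetyl-CoA (70uM). Compound and enzyme sat 15 min beforehand; 20 min room-temperature reaction.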
DT40 TDP1 no CPT – qHTS for Inhibitors of human tyrosyl-DNA phosphodiesterase 1 (TDP1): qHTS in cells in absence of CPT; DT40 Tdp1-/- hTDP1 cells, no CPT, ATP luminescence, 48 h; Potency, µM (titrated, usually from 46.2 µM), inactives show at the highest dose activity change, negative = growth inhibition, usual class: inhibitors; actives 15% (n = 420,000); AID 686978, 2013; further: nearly all actives have a fitted effect of over 55% in size
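Chicken DT40 Tdp1-/- cells complemented with human TDP1, screened without camptothecin (DMSO vehicle only), 400 cells/well. Compounds pin-transferred, cells incubated at 37 °C for at least 48 hr. Growth read as ATP-dependent luminescence (CellTiter-Glo, 30 min at RT).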
* hit, by the source's call; ? = inconclusive; · = no result given; [ ] = dose if it differs, or a comment. The call rests on the fitted dose curve; in most records, active means well fitted curve in the direction sought with a large enough effect; inconclusive means small, poorly fitted or top-dose-only effect, or another doubt; inactive means no such curve, though single readings can be large; an effect the other way counts as inactive or inconclusive. On the % scale 0 is the no-effect control and ±100 the full control effect; potency means the concentration at half of the fitted maximal effect.

SMILES	PLK1 PBD block	TDP1 cell CPT	TDP1 block	VDR inh	KAT2A inh	DT40 TDP1 no CPT
O=C(Nc1ccccc1Br)c1c(F)cccc1Cl	-4.5%	6.9%	2.7%	-10.7%	2.2%	14.8%
CCC(C)Nc1ccc(NC(C)CC)cc1 (configuration not stated)	-12.1%	4.11µM*	11.8%	?	-7.5%	-85.5%
O=C(N/N=C/c1sc2ccccc2c1O)c1cccc2ccccc12	51.8%	2.59µM*	8.2%	?	-5.1%	5.17µM*
CSCCC(NC(=O)COc1ccccc1)C(=O)NCCOc1ccccc1 (configuration not stated)	2.7%	-9.7%	0.3%	-10.1%	-3.5%	?
CC(=O)N=Cc1c(C)c(C#N)c(=O)n(C)c1O	-18.4%	-12.4%	5.7%	6.1%	-10.1%	6.1%
COc1ccc(Cc2c(-c3ccc(Cl)cc3)nc3cc(C)c(Br)c(C)n23)c(C)c1	1.9%	?	·	·	·	?
O=C1NC(c2cccc3ccccc23)Nc2ccc(Cl)cc21 (configuration not stated)	3.0%	0.461µM*	·	-7.1%	·	0.581µM*
COc1ccc(Cc2c(-c3ccccc3)nc3c4ccccc4ccn23)c(C)c1	10.4%	?	·	·	·	14.6µM*
O=C(CN1CCN(C(=O)c2ccco2)CC1)Nc1cc(C(F)(F)F)ccc1Cl	-0.7%	?	-3.9%	13.0%	-8.5%	23.1µM*
CC(/C=C/c1ccccc1)=N/NC(=O)c1nc2nc(C)cc(C)n2n1	-2.6%	-6.8%	·	14.8%	0.2%	?
CC1C(=O)N(Cc2cn(CCC3OCCCO3)nn2)CCS(=O)(=O)N1Cc1ccc(-c2cccc(CO)c2)cc1 (configuration not stated)	-15.6%	-21.9%	·	·	·	?
O=C(Nc1ccc([N+](=O)[O-])cc1)N1CCCCCC1	-0.6%	-25.7%	2.5%	9.1%	-4.4%	8.2%
FC(F)Sc1ccc(-n2cc(-c3ccc(Cl)cc3)[n+]3c2CCC3)cc1	-7.5%	9.2µM*	7.9%	-7.5%	27.1%	8.2µM*
CC(C)NC(=O)C1(C)CCCN1Cc1ccccc1C#N (configuration not stated)	-4.9%	?	·	·	·	?
CCCOc1ccc(CCC(=O)N/N=C/c2ccc([N+](=O)[O-])o2)cc1	-2.1%	16.4µM*	5.1%	-5.9%	4.0%	-97.9%
Fc1cc2[nH]c(=S)[nH]c2c(Br)c1N1CCSCC1	26.7µM*	?	·	-13.9%	-2.0%	-23.0%
Cc1ccc2cc(CN(CCc3ccccc3)C(=S)NCCCN(C)C)c(=O)[nH]c2c1	-13.0%	?	·	-5.2%	?	25.9µM*
Cc1ccc2nc(C3CCCCC3)c(Cc3cccc(F)c3)n2c1	-5.0%	?	·	·	·	?
COc1ccc(NC(=O)c2sc3nc4c(cc3c2N)CN(Cc2ccccc2)CC4)cc1	·	2.7%	0.0%	-4.4%	-2.3%	2.1%
CCCn1c2ccc(C)cc2c2nnc(SCCN3CCCCC3)nc21	-21.4%	18.4µM*	-1.1%	-13.0%	-17.5%	20.6µM*
Cc1ccccc1NC(=O)CN1C(=O)NC2(CCCCCCC2)C1=O	0.5%	-25.8%	-11.6%	?	-10.0%	-24.9%
Cc1cccc(N2CCN(C(=O)C3CCN(c4ncnc5c4nc4n5CCCCC4)CC3)CC2C)c1 (configuration not stated)	2.7%	6.51µM*	7.0%	13.0%	-1.4%	4.61µM*
O=C1c2ccccc2C(=O)N1c1nc(-c2ccc(F)cc2)cs1	·	-8.0%	·	·	·	?
OC[C@@H]1CN(Cc2ccc3c(c2)OCO3)C[C@H](n2cnc3c(N4CCOCC4)ncnc32)O1	2.3%	-14.9%	·	·	·	-7.1%
CCc1nccn1CCC(=O)NC1CCCc2c1cnn2-c1ccc(F)cc1F (configuration not stated)	-6.8%	?	2.7%	-4.3%	-31.4%	?
SMILES	PLK1 PBD block	TDP1 cell CPT	TDP1 block	VDR inh	KAT2A inh	DT40 TDP1 no CPT
COc1ccc(/C=C2\SC(=S)N(CCC(=O)Nc3ccc(O)cc3)C2=O)cc1	4.5%	-1.1%	·	-20.7%	-4.4%	-4.3%
O=c1cc(-c2ccc(O)cc2)oc2cc(OC3OC(CO)C(O)C(O)[C@H]3O[C@@H]3OC[C@@](O)(CO)C3O)cc(O)c12 (some centres not stated)	·	7.8%	13.2%[56.1 µM]	-1.6%	-22.7%	-1.2%
O=C(CNc1ccccc1)N/N=C/c1ccc([N+](=O)[O-])cc1	-14.3%	-15.6%	4.6%	-17.4%	-8.3%	-3.8%
CN(CCO)c1cccc2c1S(=O)(=O)N[C@@H](Cc1ccccc1)CO2	-2.0%	-18.5%	·	·	·	?
COc1ccc(Cl)cc1NC(=O)NCC1CCN(Cc2cc(C)ccc2C)CC1	3.3%	?	·	-3.5%	-25.4%	?
O=C(O)Cn1c2ccccc2c2n[nH]c(=S)nc21	26.7µM*	15.2%	·	-15.1%	-26.1%	14.2%
O=C(Nc1cnc2ccccc2c1)N1CCCCC1	-12.8%	2.9%	3.1%	2.2%	2.6%	?
O=C(/C=C/c1ccccc1Cl)Nc1ccncc1	-2.6%	?	-2.0%	3.9%	5.2%	?
COc1ccc(-n2c(=O)cnc3cnc(Oc4cccc(Cl)c4)nc32)cc1	·	5.7%	·	-24.1%	-0.4%	?
COc1ccccc1-c1cc(C(F)(F)F)nc(S(=O)(=O)CCCC(=O)Nc2cc(C)on2)n1	-14.4%	0.92µM*	5.9%	-3.6%	-11.3%	1.03µM*
CCCCC(=O)N(C)c1c(C)nc2ccc(C(=O)N(C)CCN(C)C)cn12	-3.7%	-25.0%	·	·	·	-8.2%
O=C(Cn1c(CO)nc2ccccc21)NCc1ccc2c(c1)OCO2	-1.2%	-8.7%	7.7%	8.7%	-2.8%	-15.1%
NC(=O)Cc1ncc(C(F)(F)F)cc1Cl	-11.8%	1.2%	·	-9.4%	0.8%	16.7%

Screening results as filed in PubChem.
